# Assays:
# Experiment in all cases: PBM binding z-score (relative to random genomic background probes); higher = stronger binding; sequences stand for … in GC…GCGATTGACAGCGTAGAATGAAGG
# [1] = test system: PPARg:RXRa DBDmut IVT, anti-RXR (DBD mutation: RXRa K156A/R161A, NR concentration 270 nM, RXRa partner concentration 90 nM)
# Summary of the method: (§1)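 Ligand-free nuclear receptor dimers were applied to custom Agilent 4×180K protein-binding microarrays whose double-stranded probes carried direct-repeat seeds, single-nucleotide variants, half-site ablations and random human genomic background sequences in 34-nt variable regions. Incubation lasted 1 h. Binding z-scores were computed against the random background probes from regression-normalized fluorescence.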
# [2] = test system: PPARg:RXRa IVT, anti-PPARg (NR concentration 270 nM, RXRa partner concentration 90 nM)
# Summary of the method: as §1
# [3] = test system: PPARg DBDmut:RXRa IVT, anti-PPARg (DBD mutation: PPARg1 K132A/R137A, NR concentration 270 nM, RXRa partner concentration 90 nM)
# Summary of the method: as §1
# [4] = test system: PPARg DBDmut IVT, anti-PPARg (DBD mutation: PPARg1 K132A/R137A, NR concentration 270 nM)
# Summary of the method: as §1
# [5] = test system: PPARg homodimer (NR concentration 180 nM)
# Summary of the method: as §1
# [6] = test system: PXR:RXRa (NR concentration 270 nM, RXRa partner concentration 90 nM)
# Summary of the method: as §1
# [7] = test system: PXR homodimer (NR concentration 270 nM)
# Summary of the method: as §1
# [8] = test system: RARa:RXR (NR concentration 270 nM, RXRa partner concentration 90 nM)
# Summary of the method: as §1
# [9] = test system: RARa homodimer (NR concentration 270 nM)
# Summary of the method: as §1
# [10] = test system: RARb:RXRa (NR concentration 270 nM, RXRa partner concentration 90 nM)
# Summary of the method: as §1
Sequence,PBM binding z-score [1],PBM binding z-score [2],PBM binding z-score [3],PBM binding z-score [4],PBM binding z-score [5],PBM binding z-score [6],PBM binding z-score [7],PBM binding z-score [8],PBM binding z-score [9],PBM binding z-score [10]
TCTTGTAGATCAAAGGTTTAGAAAGCCGAAGCCT,1.79,1.19,0.53,0.0845,0.307,0.16,-0.198,0.358,-0.0128,-0.0359
TCTCGGAGGACTCGAAGGTCAGAGCTTTCCAGAG,1.45,0.0197,-0.446,-1.86,0.353,1.04,-0.316,1.48,-1.07,2.17
AGAATGAGGTTAAGATCAGGGGAACAGAATACAT,3.34,2.63,1.57,0.78,1.05,1.43,0.765,2.02,0.798,1.95
CGAACTAGGTCATTGACAGGACAGTAAATAGTAA,8.11,7.89,2.15,1.51,1.72,1.89,0.641,2.43,-0.0635,3.81
GCTCGCAGGCCATTTGGGTCACTCAATGACGGGC,1.09,1.56,-1.82,-1.26,0.213,0.621,0.71,0.492,-0.566,1.72
CGAACTAGGTCAGAACAGGACACTGAAGGATGAT,7.14,7.36,1.14,1.38,0.688,0.996,-0.0376,1.24,0.452,2.9
GCTCGGAGGACTAGGTCAGAGCTTTGTCCGTAGA,2.42,2.73,-1.06,-1.65,-0.329,-0.496,-0.984,-0.285,-1.53,1.27
TCGAGTAGGTTAGGCGGGGCATTCAGCCAACATA,1.73,1.84,0.466,0.361,-0.143,0.191,-0.273,0.0737,-0.554,0.48
AGTCAAAGTTAATCTAGGTAACGTAAGATATGCT,2.39,4.39,1.49,1.19,-0.261,-0.201,0.136,0.155,0.301,0.39
ATCTCTAGGTAGAAGTTCAGTGAATCCCGAGGAT,0.0712,1.23,0.95,0.43,0.271,0.947,1,0.436,0.785,1.07
AGAATGAGGTTACCGAAGATCAGGGAAACGCTTG,3.97,3.55,0.906,0.381,0.444,1.61,-0.388,2.46,-1.23,2.19
CCGACTGGGGCAAACGTTACCATACTCAGTACGA,5.15,3.9,-0.175,-0.646,0.256,-0.42,-0.33,-0.168,-0.437,0.494
ACTAGTTGGTCAGCTGAGGCCACACACAATTCGG,0.674,0.964,0.862,0.728,0.0249,1.11,-0.242,1,-0.472,1.13
ATACCAAGGTGATCGTGAGGTCTTTGATACTAAC,0.237,1.08,0.449,0.702,0.551,0.655,-0.114,0.833,0.255,0.705
ATCGCAAGGTCGAGGTGAGTATAGAGAAAGGGAA,-0.0497,1.28,0.589,-0.0017,-0.0351,1.04,-0.378,1.52,-0.173,2.75
CCTACTGGGCCATAAAGGTCATTGATGCCGATAA,3.2,4.78,-0.0892,0.0735,1.94,4.87,2.7,4.9,0.376,3.89
TCTGCTAGGTCAACGATGGTCCGCTAATCTGCTA,4.07,4,-0.429,0.0666,0.694,0.998,-0.847,1.91,-0.449,3.91
CATACAGGGTCAGCTAGGTCAGAGTAGGGACGGC,1.85,3.37,1.35,1.12,3.26,3.65,1.7,4.31,1.02,4.44
TAGCCTAGTTCAGATCGGGCCAGTATACGCTATA,0.415,0.54,-0.537,-0.978,-0.824,0.226,-0.407,0.532,-1.17,0.472
TCGAGTAGGTTAGTCGGGGCATTCTGCCAACATA,2.38,1.64,-0.758,-0.515,-0.211,-0.103,-0.171,-0.0333,-0.547,0.287
CTCGAAAGGTCGCTTGAGGTGAGTATACGGATAA,0.887,1.84,-0.0758,0.0176,1.47,4.26,0.207,3.93,0.149,3.61
AATACAGGGTCACTAGGCCAGAGCAGGTACGAAT,4.31,5.63,2.36,1.22,2.4,3.16,-0.000752,4.15,0.899,4.16
CCGAGTAGGATATGGGGCATTCAGGCAACGGTGA,2.05,2.81,-0.179,-0.813,0.55,-0.236,-0.112,-0.0398,0.174,-0.0937
CCTCGGAGGACAACGGGAGGTCAGAGCTGCCAGA,-0.505,0.451,-1.39,-1.24,2.26,2.45,0.352,2.8,0.367,2.92

# Reference: the supplement of paper PMC6555819
